In the library only some 2.5% were active in any assay of this set; here they are far more common.
D2 ag-1 = human D2 receptor agonism in beta-arrestin assay. DiscoveRx PathHunter D2 beta-arrestin, luminescence, 90 min; 100% = 57 uM dopamine signal. 360,000 compounds, 0.084% hits. P14416. activation, % (test concentration not listed); in the data active means activation above about 40%; inconclusive means between about 15% and that limit
Target sequence (P14416 whole entry, looked up): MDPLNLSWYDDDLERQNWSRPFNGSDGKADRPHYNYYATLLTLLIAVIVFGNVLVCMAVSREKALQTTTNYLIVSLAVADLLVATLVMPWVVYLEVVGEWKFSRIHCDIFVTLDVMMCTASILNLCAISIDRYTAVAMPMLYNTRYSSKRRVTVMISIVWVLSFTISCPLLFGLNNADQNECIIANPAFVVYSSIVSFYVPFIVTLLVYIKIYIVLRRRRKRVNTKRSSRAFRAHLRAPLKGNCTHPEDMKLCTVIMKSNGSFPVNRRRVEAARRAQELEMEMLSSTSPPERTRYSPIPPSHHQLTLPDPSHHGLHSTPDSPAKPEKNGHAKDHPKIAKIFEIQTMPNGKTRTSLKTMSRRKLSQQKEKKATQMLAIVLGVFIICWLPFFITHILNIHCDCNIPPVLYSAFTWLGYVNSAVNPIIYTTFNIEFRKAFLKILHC
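Agonist mode: compounds alone added to overnight-plated D2 PathHunter cells for 90 min at 37 C, with 57 uM final dopamine (EC100) defining full response. Beta-arrestin recruitment detected by chemiluminescent reagent, read after 1 h at ambient temperature.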
D2 PAM-1 = human D2 receptor positive allosteric modulation | DiscoveRx D2 beta-arrestin cells, luminescence, 90 min; 100% = 57 uM dopamine signal | AID 624464 | potentiation, % (concentration not given with the values) | 360,000 compounds, 0.23% hits | P14416; in the data active means potentiation above about 50%; inconclusive means mostly about 30% to 49%
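PathHunter D2 cells, attached overnight at 37 deg C, received compound in DMSO plus dopamine at EC20 (50 nM final) for 90 min at 37 deg C. Beta-arrestin recruitment was read as luminescence after 1 h with detection reagent at ambient temperature.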
D2 ag-2 = agonists of human D2 dopamine receptor. P14416. HEK293 T-REx D2 cells, calcium flux agonist mode. activation, % at 2 µM. 340,000 compounds, 0.53% hits. AID 485358;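 active means activation over 3 SD above normal in the single-dose calcium agonist read, cut at about 30% in these data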; further: 0% is about no effect
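Agonism is scored from calcium flux in a force-coupled, inducible HEK293 cell line expressing D2, read kinetically for 180 s after compound addition against dopamine controls.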
Apoferritin bind = binds horse apoferritin like a general anesthetic; Potency, µM (doses to about 77.5 µM), for inactives: at the top dose activity change, negative = displacement, usual class: inhibitors; apoferritin/1-aminoanthracene competitive binding, fluorescence; 350,000 compounds, 0.074% hits; P02791; active means well fitted inhibition curve with a large enough effect; inconclusive means small, poorly fitted or top-dose-only effect; inactive means no such curve, though single readings can be large or run the other way; further: potency means the concentration at half of the fitted maximal effect; on the % scale 0 is the no-effect control and ±100 the full control effect; nearly all actives have a fitted effect of over 20% in size
Target sequence (P02791 2-175 limits assumed): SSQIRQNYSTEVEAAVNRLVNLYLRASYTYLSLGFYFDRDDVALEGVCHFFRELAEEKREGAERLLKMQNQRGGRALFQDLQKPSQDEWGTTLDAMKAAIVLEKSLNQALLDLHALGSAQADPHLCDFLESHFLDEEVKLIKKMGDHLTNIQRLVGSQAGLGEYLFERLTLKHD
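Horse-spleen apoferritin (10 uM) was mixed with 50% saturated 1-aminoanthracene in PBS, exposed to compounds for 10 min at room temperature, and read for fluorescence (ex 380 nm, em 535 nm). Competitive displacement was fitted with a four-parameter Hill equation.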
D2 PAM-2 = positive allosteric modulators of human D2 dopamine receptor. P14416. HEK293 T-REx D2, calcium flux, EC20 dopamine potentiation. potentiation, % at 10 µM. 340,000 compounds, 0.34% hits. AID 485347;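 active means potentiation over 3 SD above the plate norm, cut at about 30% in these data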; further: 0% is about no effect
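Potentiation of an EC20 dopamine calcium response measured kinetically over 180 s, after a preceding 180 s compound-only read flagging agonists. Cells: inducible Hek293 Trex D2 line, 4000/well, cultured overnight at 30 C before dye loading.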
D2 antagonist = antagonists of human D2 dopamine receptor. P14416. 340,000 compounds, 2% hits. AID 485344. inhibition, % at 10 µM. HEK293 TREx D2 cells, calcium flux, dopamine EC80; in the data active means inhibition above about 30%; inactive means below that, where a call was filed; further: 0% is about no effect
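Compounds are added to dye-loaded, induced HEK293 T-REx cells coupled to calcium release via D2; after a 3 min kinetic read an EC80 dopamine stimulus is given and fluorescence is recorded for 3 more min.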
The depositor's hits bear a star.

What do the screens show for `CCOC(=O)CN1C(=O)C(Sc2n[nH]c(-c3ccc(C)cc3)n2)CCc2ccccc21` (stereo unspecified)?
D2 ag-1: -4.1; D2 PAM-1: -27.0; D2 ag-2: 0.1; Apoferritin bind: inconclusive; D2 PAM-2: -20.8; D2 antagonist: 60.8*

What do the screens show for `CN1CCN(S(=O)(=O)c2ccc(Oc3ccc(Br)cc3F)nc2)CC1`?
D2 ag-1: -1.4; D2 PAM-1: 1.4; D2 ag-2: -0.9; D2 PAM-2: 3.5; D2 antagonist: 33.8*

How did CCOc1ccc(OCCN2CCCCC2)cc1 do in these assays?
D2 ag-1: -1.9; D2 PAM-1: -19.3; D2 ag-2: -0.5; Apoferritin bind: -5.1%; D2 PAM-2: -0.5; D2 antagonist: 5.4

How did COc1ccccc1N1CCN(CC(O)COc2ccc(C)cc2C)CC1 (stereo unspecified) do in these assays?
D2 ag-1: -0.6; D2 PAM-1: -25.3; D2 ag-2: 29.0; Apoferritin bind: -2.0%; D2 PAM-2: -30.1; D2 antagonist: 75.9*

How did Cc1ccc(S(=O)(=O)Nc2cc(C)c(O)c(S(=O)(=O)c3ccc(C)cc3)c2)cc1 do in these assays?
D2 ag-1: 13.1; D2 PAM-1: 87.6*; D2 ag-2: -0.7; Apoferritin bind: inconclusive; D2 PAM-2: -10.8; D2 antagonist: 4.0

How did O=C(N/N=C1\CCc2ccccc21)c1ccccc1O do in these assays?
D2 ag-1: -6.6; D2 PAM-1: -34.1; D2 ag-2: 0.4; Apoferritin bind: -1.6%; D2 PAM-2: -17.1; D2 antagonist: -9.1

Results for O=C(O)c1ccccc1OCCN1CCCC1=O ?
D2 ag-1: -3.3; D2 PAM-1: -15.1; D2 ag-2: 0.5; Apoferritin bind: -4.8%; D2 PAM-2: 1.6; D2 antagonist: -9.3

Results for Cc1cc(NC(=O)c2cccs2)ncc1NC(=O)c1cccc(F)c1 ?
D2 ag-1: -2.7; D2 PAM-1: -1.7; D2 ag-2: 0.0; Apoferritin bind: inconclusive; D2 PAM-2: 3.2; D2 antagonist: -17.3

Results for Cc1cccc(C)c1NC(=O)C1CCCN1S(=O)(=O)c1ccc(-c2ccc(=O)[nH]n2)s1 (stereo unspecified) ?
D2 ag-1: -3.3; D2 PAM-1: 1.1; D2 ag-2: 1.5; Apoferritin bind: -1.9%; D2 PAM-2: 1.8; D2 antagonist: -4.3

Results for O=C(Nc1ccc(F)c(Cl)c1)c1cc(C2CCCN(C(=O)C3CC3)C2)on1 (stereo unspecified) ?
D2 ag-1: 9.2; D2 PAM-1: -8.9

What do the screens show for `Nc1nnc(/C=C/c2cccc([N+](=O)[O-])c2)s1`?
D2 ag-1: 2.8; D2 PAM-1: -5.5; D2 ag-2: -0.9; Apoferritin bind: -9.1%; D2 PAM-2: -3.0; D2 antagonist: -4.8

What do the screens show for `COc1cccc(CNC(=O)c2nnn(CC(=O)Nc3ccc(C)c(C)c3)c2N)c1`?
D2 ag-1: 3.0; D2 PAM-1: -8.1; D2 ag-2: 1.6; Apoferritin bind: inconclusive; D2 PAM-2: -17.6; D2 antagonist: 5.1

How did Cc1ccc(C(=O)COC(=O)COc2ccccc2O)cc1C do in these assays?
D2 ag-1: 6.0; D2 PAM-1: -3.6

How did CCN(c1ccc(NC(=O)COC(=O)c2ccc([N+](=O)[O-])o2)cc1)C(C)C do in these assays?
D2 ag-1: 14.1; D2 PAM-1: inconclusive; D2 ag-2: 1.0; D2 PAM-2: -4.0; D2 antagonist: 14.6

How did COc1ccc2cc3cc(C(=O)Nc4ccccc4N4CCN(C)CC4)oc3nc2c1 do in these assays?
D2 ag-1: -5.6; D2 PAM-1: -40.8; D2 ag-2: 0.1; Apoferritin bind: -11.6%; D2 PAM-2: -15.4; D2 antagonist: -11.3

What do the screens show for `Cc1cc2cc(CNC(=S)NCc3ccccc3)ccc2n1C`?
D2 ag-1: 2.3; D2 PAM-1: -3.0; D2 ag-2: 1.4; Apoferritin bind: -11.9%; D2 PAM-2: 15.8; D2 antagonist: 44.9*

Results for CN1CCN(CCCCOc2ccc(F)cc2)CC1 ?
D2 ag-1: -2.3; D2 PAM-1: -10.3; D2 ag-2: 0.3; Apoferritin bind: -6.2%; D2 PAM-2: 9.5; D2 antagonist: -8.2

What do the screens show for `CCSc1nc2ccccc2n1CCC(=O)O`?
D2 ag-1: -1.8; D2 PAM-1: 3.8; D2 ag-2: -2.3; Apoferritin bind: 9.2%; D2 PAM-2: -7.2; D2 antagonist: 44.7*

Results for COC(=O)c1c(NC(=O)c2ccco2)sc(C(=O)N(C)C)c1C ?
D2 ag-1: -3.4; D2 PAM-1: -12.4; D2 ag-2: 0.7; Apoferritin bind: 1.4%; D2 PAM-2: 77.3*; D2 antagonist: -20.7

How did O=C(O)c1ccc(Cl)c(S(=O)(=O)Nc2ccc(S(=O)(=O)Nc3cccc(Cl)c3)cc2)c1 do in these assays?
D2 ag-1: -4.5; D2 PAM-1: -3.5; D2 ag-2: 2.3; Apoferritin bind: -23.3%; D2 PAM-2: -10.7; D2 antagonist: 12.2

Results for O=C(C1CCN(S(=O)(=O)c2cccc3nsnc23)CC1)N1CCn2c1nc1ccccc12 ?
D2 ag-1: -16.7; D2 PAM-1: -58.1; Apoferritin bind: -11.8%

How did Cc1ccccc1N(C(=O)c1csnn1)C(C(=O)NC(C)(C)C)c1cccs1 (stereo unspecified) do in these assays?
D2 ag-1: -1.5; D2 PAM-1: -3.3; D2 ag-2: -0.2; Apoferritin bind: -20.8%; D2 PAM-2: -10.8; D2 antagonist: 36.5*

How did CCN1CCN(c2nc(Nc3ccc(C)c(C)c3)nc(N)c2[N+](=O)[O-])CC1 do in these assays?
D2 ag-1: -5.9; D2 PAM-1: -15.2; D2 ag-2: -1.7; Apoferritin bind: -18.0%; D2 PAM-2: -21.9; D2 antagonist: 51.5*

How did c1ccc(-c2onc3cc4c(cc23)OCCO4)cc1 do in these assays?
D2 ag-1: inconclusive; D2 PAM-1: 117.0*; D2 ag-2: -1.0; Apoferritin bind: -13.1%; D2 PAM-2: 4.2; D2 antagonist: -1.4

Results for COc1ccc(OC2CCN(C(=O)Nc3ccc(C)cc3)CC2)cc1 ?
D2 ag-1: -8.1; D2 PAM-1: -20.7; D2 ag-2: 0.7; Apoferritin bind: -5.8%; D2 PAM-2: -13.0; D2 antagonist: 49.6*

Results for COc1ccc(S(=O)(=O)NC2CCCC2)cc1Br ?
D2 ag-1: -3.7; D2 PAM-1: -7.6; D2 ag-2: 0.9; Apoferritin bind: -20.3%; D2 PAM-2: 7.5; D2 antagonist: 30.9*

What do the screens show for `CC(=O)N1[C@H](Cc2ccccc2)C=C[C@]1(C)C(=O)NCc1cc(F)cc(C(F)(F)F)c1`?
Apoferritin bind: 6.4%

Screening results deposited in PubChem BioAssay by National Center for Advancing Translational Sciences (NCATS).
